Measurements reported in PubChem BioAssay (NCATS).
Records with an inconclusive call do not appear. Active and inactive are the calls of the source. The call rests on the fitted dose curve; in most records, active means well fitted inhibition curve with a large enough effect; inconclusive means small, poorly fitted or top-dose-only effect; inactive means flat fitted curve, though single readings scatter. Where a SMILES comes first, the peptide text is derived from it. Bridges are numbered along the chain shown (N, C = ends). [ ]: non-standard residue; d: D form. hArg = N=C(N)NCCCC[C@H](N)C(=O)O; Mpa = O=C(O)CCS

Tests used:
Assay in all cases: qHTS profiling for inhibitors of Plasmodium falciparum proliferation (AID 504749); further: nearly all actives have a fitted effect of over 60% in size
Settings in all cases: P. falciparum in erythrocytes, SYBR Green DNA, 72 h; series mostly up to 28.7 µM
CP268 = test system: CP268
Procedure, shortened: (§1)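 SYBR Green fluorescence of parasite DNA, read after lysis and overnight dark incubation, measured growth over 72 h in erythrocyte culture at 0.3% parasitemia and 2.5% hematocrit. Data normalised to DMSO and 0.29 uM artemisinin, with plate-drift correction.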

CP269 = test system: CP269
Procedure, shortened: as §1

CP286 = test system: CP286
Procedure, shortened: as §1

CP291 = test system: CP291
Procedure, shortened: as §1

CP297 = test system: CP297
Procedure, shortened: as §1

CP305 = test system: CP305
Procedure, shortened: as §1

CP315 = test system: CP315
Procedure, shortened: as §1

CP325 = test system: CP325
Procedure, shortened: as §1

CP329 = test system: CP329
Procedure, shortened: as §1

CP335 = test system: CP335
Procedure, shortened: as §1

DFO2036 = test system: DFO2036
Procedure, shortened: as §1

DIV14 = test system: DIV14
Procedure, shortened: as §1

DIV17 = test system: DIV17
Procedure, shortened: as §1

DIV30 = test system: DIV30
Procedure, shortened: as §1

Dd2 = test system: Dd2
Procedure, shortened: as §1

ECU = test system: ECU
Procedure, shortened: as §1

FAB9 = test system: FAB9
Procedure, shortened: as §1

GB4 = test system: GB4
Procedure, shortened: as §1

HB3 = test system: HB3
Procedure, shortened: as §1

ICS = test system: ICS
Procedure, shortened: as §1

Measured: Potency

Nc1ccncc1N
inactive: all assays above

NNc1nnc(NN)c2ccccc12
inactive: all assays above

CCOc1ccc(C(=O)OCCN(CC)CC)cc1
inactive: all assays above

COC(=O)c1cccnc1
inactive: all assays above

NS(=O)(=O)c1cc2c(cc1C(F)(F)F)NCNS2(=O)=O
inactive: all assays above

CC(=O)Nc1cccc(O)c1
inactive: all assays above

CCN(CC)CCc1nc(-c2ccccc2)no1
inactive: all assays above

CCCOC(=O)c1ccc(N)cc1
inactive: all assays above

CCCCCCCC(=O)OCC(O)CO (stereo not given)
inactive: all assays above

CC(=O)Oc1cccc(C)c1
inactive: all assays above

O=C(O)Cc1ccc(CCNS(=O)(=O)c2ccc(Cl)cc2)cc1
inactive: all assays above

C=CCNC(N)=S
inactive: all assays above

O=C(O)Cn1c(C(=O)Nc2nc(-c3ccccc3Cl)cs2)cc2ccccc21
not listed: ICS
inactive: all other assays above

CC(=O)Nc1ccc(C(=O)O)cc1
inactive: all assays above

Cc1c(I)c(=O)n(-c2ccccc2)n1C
inactive: all assays above

CC(C)C[C@@H](N)C(=O)O
inactive: all assays above

CC1CC(OC(=O)c2ccccc2O)CC(C)(C)C1 (stereo not given)
inactive: all assays above

CC(C)CCCC(C)CCCC(C)CCCCC(C)CCCC(C)CCCC(C)C (stereo not given)
inactive: all assays above

Cc1cc(=O)[nH]c(=S)[nH]1
inactive: all assays above

Cn1c(=O)c2c(ncn2CCO)n(C)c1=O
inactive: all assays above

CC(C)(C)C(=O)OCOC(=O)[C@@H]1N2C(=O)[C@@H](NC(=O)[C@H](N)c3ccccc3)[C@H]2SC1(C)C
inactive: all assays above

O=C(Cn1ccnc1[N+](=O)[O-])NCc1ccccc1
inactive: all assays above

CC(=O)SC[C@@H](Cc1ccccc1)C(=O)NCC(=O)OCc1ccccc1
not listed: ICS
inactive: all other assays above

Cc1cc(C)nc(NS(=O)(=O)c2ccc(N)cc2)n1
inactive: all assays above

Nc1ncnc2c1ncn2[C@@H]1O[C@H](COP(=O)(O)O)[C@@H](O)[C@H]1O
not listed: ICS
inactive: all other assays above

COc1ccccc1Oc1c(NS(=O)(=O)c2ccc(C(C)(C)C)cc2)nc(-c2ncccn2)nc1OCCO
not listed: ICS
inactive: all other assays above

COc1ccc2cc(CCC(C)=O)ccc2c1
inactive: all assays above

C=CCSCC1Nc2cc(Cl)c(S(N)(=O)=O)cc2S(=O)(=O)N1 (stereo not given)
inactive: all assays above

O=C(O)c1ccc(OCCCOc2ccc(C(=O)O)cc2)cc1
inactive: all assays above

CCCCC1(COC(=O)CCC(=O)O)C(=O)N(c2ccccc2)N(c2ccccc2)C1=O
inactive: all assays above

CCS(=O)(=O)CCn1c([N+](=O)[O-])cnc1C
inactive: all assays above

NC(=O)NS(=O)(=O)c1ccc(N)cc1
not listed: ICS
inactive: all other assays above

C[N+](C)(C)CC[N+]1(C)Cc2c(Cl)c(Cl)c(Cl)c(Cl)c2C1
inactive: all assays above

CC(C(=O)O)c1ccc2c(c1)Cc1cccnc1O2 (stereo not given)
inactive: all assays above

O=c1[nH]c2cc(C(F)(F)F)c(N3CCOCC3)cc2n(CP(=O)(O)O)c1=O
inactive: all assays above

O=C(NCCCN1CCOCC1)c1ccc(Cl)cc1
inactive: all assays above

O=c1[nH]cnc2nc[nH]c12
inactive: all assays above

C[C@@H]1O[C@@H](OC[C@H]2O[C@@H](Oc3c(-c4ccc(O)c(O)c4)oc4cc(O)cc(O)c4c3=O)[C@H](O)[C@@H](O)[C@@H]2O)[C@H](O)[C@H](O)[C@H]1O
inactive: all assays above

CC(=O)Oc1cccc(O)c1
inactive: all assays above

NS(=O)(=O)c1cc(-c2nn[nH]n2)c(NCc2cccs2)cc1Cl
inactive: all assays above

CCN(CC)CC1CCCCN1CC(=O)N1c2ccccc2C(=O)Nc2cccnc21 (stereo not given)
inactive: all assays above

O=C(O)CCCc1ccccc1
inactive: all assays above

NC(=O)[C@@H]1CSSCCC(=O)N[C@@H](CCCCN=C(N)N)C(=O)NCC(=O)N[C@@H](CC(=O)O)C(=O)N[C@@H](Cc2c[nH]c3ccccc23)C(=O)N2CCC[C@H]2C(=O)N1 ([Mpa][hArg]GDWPC-NH2; disulfide 1-7)
inactive: all assays above

CCc1nnc(NS(=O)(=O)c2ccc(N)cc2)s1
inactive: all assays above

CCCCOC(=O)c1ccc(N)cc1
inactive: all assays above

Cc1ccc(S(=O)(=O)NC(=O)NC2CCCCCCC2)cc1
inactive: all assays above

Cc1c(C(=O)NCCO)[n+](=O)c2ccccc2n1[O-]
inactive: all assays above

NNC(=O)CP(=O)(c1ccccc1)c1ccccc1
inactive: all assays above

CCCC(O)C(CC)CO (stereo not given)
inactive: all assays above

O=C(O)Cc1cn(-c2ccccc2)nc1-c1ccc(Cl)cc1
inactive: all assays above

COc1ccc(NS(=O)(=O)c2ccc(N)cc2)nn1
inactive: all assays above

CC(=O)NCc1c(I)c(NC(C)=O)c(I)c(C(=O)O)c1I
inactive: all assays above

C[C@@H]1CCC[C@H](C)N1
inactive: all assays above

c1ccc2[nH]ccc2c1
inactive: all assays above

O=C(O)CNC(=O)c1ccccc1I
inactive: all assays above

NCC1CCC(C(=O)Oc2ccc(CCC(=O)O)cc2)CC1 (stereo not given)
inactive: all assays above

CCOC(N)=O
inactive: all assays above
